Inconclusive results are not listed. Active and inactive are the calls of the source. Rule for the calls, unless noted: active = hit-call score of the fitted dose curve at least 0.9, where 1 is the maximum; inconclusive = response in the unintended direction; inactive = score below 0.9.
Key:
[1] = ATG_TAL_CIS: Attagene CIS-FACTORIAL HepG2 Assay for human TAL Basal Promoter (AID 2282966; active = hit-call score of the fitted dose curve at least 0.9, where 1 is the maximum; inactive = score below 0.9;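 note: background control endpoint measuring basal TAL promoter reporter mRNA not a specific factor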); settings: HepG2 Attagene cis-factorial TAL promoter reporter; actives raise or lower the signal
Summary of the method: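 Readout: reporter mRNA, fluorescence by CE. System: HepG2, transient multi-reporter transfection, endogenous TF activity. Exposure: 24 h. Analysis: bidirectional, DMSO-normalized; background control.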

[2] = ATG_TGFb_CIS: Attagene CIS-FACTORIAL HepG2 Assay for human Transforming Growth Factor (TGF) (AID 2282967; active = hit-call score of the fitted dose curve at least 0.9, where 1 is the maximum; inactive = score below 0.9); settings: HepG2 Attagene CIS TGFb reporter, mRNA transcription; actives raise or lower the signal
Summary of the method: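 Multiplexed cis-reporter HepG2 system, 24 h treatment; mRNA induction read by fluorescence after RT-PCR and CE; DMSO negative control, bidirectional curve fitting.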

[3] = ATG_VDRE_CIS: Attagene CIS-FACTORIAL HepG2 Assay for human Vitamin D Receptor Element (VDRE) (AID 2282968; active = hit-call score of the fitted dose curve at least 0.9, where 1 is the maximum; inactive = score below 0.9); settings: HepG2 VDRE cis-reporter transcription, actives raise or lower the signal
Summary of the method: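 Cell-based multiplexed reporter format in human liver HepG2 cells, 24 h post-dose. Fluorescence from capillary electrophoresis of reporter cDNA gives the signal, with DMSO as negative control and baseline.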

[4] = molecular target: Nuclear receptor subfamily 1 group I member 3 (Homo sapiens) (UniProt Q14994); assay: ATG_CAR_TRANS: Attagene TRANS-FACTORIAL HepG2 Assay for human Constitutive Androstane Receptor (CAR) (AID 2282969); settings: HepG2 Attagene TRANS-FACTORIAL CAR reporter;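 note: activators raise reporter mRNA above DMSO so AC50 marks induction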
Sequence of Nuclear receptor subfamily 1 group I member 3 (Homo sapiens) (Q14994 whole entry, looked up, the tested form may be a part): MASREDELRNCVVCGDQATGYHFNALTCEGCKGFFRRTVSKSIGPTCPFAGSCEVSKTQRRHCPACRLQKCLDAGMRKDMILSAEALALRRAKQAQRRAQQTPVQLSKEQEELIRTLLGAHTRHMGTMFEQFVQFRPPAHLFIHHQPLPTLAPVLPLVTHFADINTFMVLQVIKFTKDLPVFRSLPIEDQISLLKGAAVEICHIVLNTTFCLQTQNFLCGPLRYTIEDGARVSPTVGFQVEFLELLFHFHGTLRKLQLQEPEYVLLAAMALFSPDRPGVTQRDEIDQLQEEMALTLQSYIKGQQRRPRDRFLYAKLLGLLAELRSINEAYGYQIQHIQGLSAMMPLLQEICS
Summary of the method: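 HepG2 cells transiently transfected with GAL4-UAS reporter units; TRANS format reads activity of exogenous chimeric NR-Gal4 protein. After 24 h dosing, reporter mRNA quantified by RT-PCR, 6-FAM labelling and capillary electrophoresis; gain of signal fitted against DMSO.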

[5] = molecular target: Estrogen receptor (Homo sapiens) (UniProt P03372); assay: ATG_ERa_TRANS: Attagene TRANS-FACTORIAL HepG2 Assay for human Estrogen Receptor alpha (ERa) (AID 2282970); settings: HepG2 Attagene TRANS ERa GAL4 reporter, mRNA
Sequence of Estrogen receptor (Homo sapiens) (P03372 whole entry, looked up, the tested form may be a part): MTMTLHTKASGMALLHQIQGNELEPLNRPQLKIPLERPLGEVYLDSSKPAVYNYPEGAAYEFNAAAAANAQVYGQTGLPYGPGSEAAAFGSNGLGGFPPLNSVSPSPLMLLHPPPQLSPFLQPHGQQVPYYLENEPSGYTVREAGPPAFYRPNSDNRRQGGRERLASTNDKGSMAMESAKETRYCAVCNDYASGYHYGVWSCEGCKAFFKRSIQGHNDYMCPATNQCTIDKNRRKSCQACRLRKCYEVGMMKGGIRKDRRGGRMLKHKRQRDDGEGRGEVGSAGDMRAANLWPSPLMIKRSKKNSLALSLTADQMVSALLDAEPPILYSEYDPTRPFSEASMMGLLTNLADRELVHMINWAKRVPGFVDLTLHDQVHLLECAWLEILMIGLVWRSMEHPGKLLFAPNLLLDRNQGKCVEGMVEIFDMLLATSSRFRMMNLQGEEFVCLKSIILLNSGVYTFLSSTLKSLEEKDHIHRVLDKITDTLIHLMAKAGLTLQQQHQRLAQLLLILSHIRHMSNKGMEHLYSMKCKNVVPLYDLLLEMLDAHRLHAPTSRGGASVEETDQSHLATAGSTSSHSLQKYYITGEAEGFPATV
Summary of the method: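 Transactivation via ERa-Gal4 chimera in HepG2; 24 hour incubation; reporter mRNA detected by fluorescence RT-PCR and capillary electrophoresis.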

[6] = molecular target: X-box-binding protein 1 (Homo sapiens) (UniProt P17861); assay: ATG_Xbp1_CIS: Attagene CIS-FACTORIAL HepG2 Assay for human X-box Binding Protein 1 (XBP1) (AID 2282972; active = hit-call score of the fitted dose curve at least 0.9, where 1 is the maximum; inactive = score below 0.9); settings: HepG2 XBP1 cis-element reporter, Attagene multiplex; actives raise or lower the signal
Summary of the method: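 HepG2 cells transiently transfected with cis-regulated multiple reporter transcription units; endogenous transcription factor activity measured 24 hours after chemical dosing. Reporter mRNA quantified by RT-PCR, 6-FAM primer extension, HpaI digestion and capillary electrophoresis; bidirectional fitting versus DMSO.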

[7] = ATG_M_19_TRANS: Attagene TRANS-FACTORIAL HepG2 Assay for M19 Transcription Factor (Internal Marker) (AID 2282974); settings: HepG2 Attagene TRANS-FACTORIAL M19 internal marker reporter
Summary of the method: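 HepG2 transiently transfected with GAL4-UAS multiplex reporter constructs, exposed 24 h; reporter RNA quantified by RT-PCR, 6-FAM labeling, HpaI digestion and capillary electrophoresis; internal background marker fitted upward versus DMSO.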

[8] = ATG_GAL4_TRANS: Attagene TRANS-FACTORIAL HepG2 Assay for GAL4 (Internal Marker) (AID 2282976); settings: HepG2 Attagene TRANS GAL4 internal marker reporter
Summary of the method: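 Fluorescence from capillary electrophoresis of labelled RT-PCR products quantifies reporter mRNA induction after 24 h dosing of HepG2 cells carrying transfected GAL4-UAS reporter transcription units. Vehicle DMSO serves as baseline.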

[9] = molecular target: Oxysterols receptor LXR-alpha (Homo sapiens) (UniProt Q13133); assay: ATG_LXRa_TRANS: Attagene TRANS-FACTORIAL HepG2 Assay for human Liver X Receptor alpha (LXRa) (AID 2282980); settings: HepG2 Attagene TRANS reporter, LXRa transactivation
Sequence of Oxysterols receptor LXR-alpha (Homo sapiens) (Q13133 whole entry, looked up): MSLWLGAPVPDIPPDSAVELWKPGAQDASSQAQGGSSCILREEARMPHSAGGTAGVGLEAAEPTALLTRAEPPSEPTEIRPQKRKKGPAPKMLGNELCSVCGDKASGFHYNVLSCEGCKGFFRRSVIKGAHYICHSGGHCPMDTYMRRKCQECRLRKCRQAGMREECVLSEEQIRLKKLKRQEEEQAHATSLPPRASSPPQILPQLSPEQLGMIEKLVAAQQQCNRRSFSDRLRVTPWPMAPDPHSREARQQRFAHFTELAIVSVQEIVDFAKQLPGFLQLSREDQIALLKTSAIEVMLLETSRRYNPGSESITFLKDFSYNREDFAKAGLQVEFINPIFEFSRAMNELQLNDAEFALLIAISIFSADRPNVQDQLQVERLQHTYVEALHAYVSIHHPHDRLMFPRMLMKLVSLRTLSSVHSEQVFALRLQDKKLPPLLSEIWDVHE
Summary of the method: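 Transient HepG2 transfectants, 24 h dosing, RT-PCR/CE mRNA reporter quantitation; gain-of-signal vs DMSO.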

[10] = molecular target: Hepatocyte nuclear factor 4-alpha (Homo sapiens) (UniProt P41235); assay: ATG_HNF4a_TRANS: Attagene TRANS-FACTORIAL HepG2 Assay for human Hepatocyte Nuclear Factor 4 alpha (HNF4a) (AID 2282982); settings: HepG2 HNF4a transactivation reporter, mRNA readout
Sequence of Hepatocyte nuclear factor 4-alpha (Homo sapiens) (P41235 whole entry, looked up, the tested form may be a part): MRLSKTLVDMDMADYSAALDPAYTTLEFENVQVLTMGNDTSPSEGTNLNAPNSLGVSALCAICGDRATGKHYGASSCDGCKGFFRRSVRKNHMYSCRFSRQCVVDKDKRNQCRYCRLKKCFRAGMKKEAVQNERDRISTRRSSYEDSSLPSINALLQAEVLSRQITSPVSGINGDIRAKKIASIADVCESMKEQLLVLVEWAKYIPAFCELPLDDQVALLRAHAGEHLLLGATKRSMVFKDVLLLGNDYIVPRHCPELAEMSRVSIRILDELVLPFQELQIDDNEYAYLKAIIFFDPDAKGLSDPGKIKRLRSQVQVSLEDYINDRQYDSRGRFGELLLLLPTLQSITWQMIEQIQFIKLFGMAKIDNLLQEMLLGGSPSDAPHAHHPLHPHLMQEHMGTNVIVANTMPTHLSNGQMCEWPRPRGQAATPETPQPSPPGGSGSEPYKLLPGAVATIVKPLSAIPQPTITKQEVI
Summary of the method: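 Gain-of-signal mRNA induction, relative to DMSO vehicle, was read after 24 h compound treatment of HepG2 cells bearing transfected GAL4-UAS reporters. Detection used RT-PCR, 6-FAM primer extension and capillary electrophoresis.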

[11] = molecular target: Transcriptional activator Myb (Homo sapiens) (UniProt P10242); assay: ATG_Myb_CIS: Attagene CIS-FACTORIAL HepG2 Assay for human Myeloblastosis (Myb) Proto-Oncogene Transcription Factor (AID 2282986; active = hit-call score of the fitted dose curve at least 0.9, where 1 is the maximum; inactive = score below 0.9); settings: HepG2 Attagene CIS-FACTORIAL Myb reporter transcription; actives raise or lower the signal
Sequence of Transcriptional activator Myb (Homo sapiens) (P10242 whole entry, looked up): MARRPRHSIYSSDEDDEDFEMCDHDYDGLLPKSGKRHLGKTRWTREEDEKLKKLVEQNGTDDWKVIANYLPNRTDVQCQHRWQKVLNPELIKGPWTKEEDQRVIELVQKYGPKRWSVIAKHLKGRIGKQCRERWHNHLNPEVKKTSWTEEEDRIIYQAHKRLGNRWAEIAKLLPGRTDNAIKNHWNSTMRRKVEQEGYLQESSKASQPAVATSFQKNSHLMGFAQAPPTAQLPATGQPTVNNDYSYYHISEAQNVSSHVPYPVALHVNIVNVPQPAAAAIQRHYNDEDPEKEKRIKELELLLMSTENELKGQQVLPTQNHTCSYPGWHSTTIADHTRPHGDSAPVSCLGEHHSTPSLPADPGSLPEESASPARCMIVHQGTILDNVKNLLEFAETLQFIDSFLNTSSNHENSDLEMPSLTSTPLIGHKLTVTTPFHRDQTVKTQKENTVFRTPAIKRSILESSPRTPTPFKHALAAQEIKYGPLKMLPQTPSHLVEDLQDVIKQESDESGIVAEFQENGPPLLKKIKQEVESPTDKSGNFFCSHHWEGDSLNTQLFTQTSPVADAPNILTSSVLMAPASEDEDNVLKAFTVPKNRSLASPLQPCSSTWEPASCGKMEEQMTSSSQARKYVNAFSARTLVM
Summary of the method: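 Transiently transfected HepG2 cells carrying a multiplexed cis-promoter reporter set report endogenous Myb activity after 24 h compound exposure. Reporter mRNA is read by RT-PCR with capillary electrophoresis of fluorescent products, fitted bidirectionally against DMSO.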

[12] = molecular target: Nuclear respiratory factor 1 (Homo sapiens) (UniProt Q16656); assay: ATG_NRF1_CIS: Attagene CIS-FACTORIAL HepG2 Assay for human Nuclear Respiratory Factor 1 (NRF1) Orphan Gene (AID 2282987; active = hit-call score of the fitted dose curve at least 0.9, where 1 is the maximum; inactive = score below 0.9); settings: HepG2 NRF1 cis-element reporter, Attagene multiplex; actives raise or lower the signal
Sequence of Nuclear respiratory factor 1 (Homo sapiens) (Q16656 whole entry, looked up): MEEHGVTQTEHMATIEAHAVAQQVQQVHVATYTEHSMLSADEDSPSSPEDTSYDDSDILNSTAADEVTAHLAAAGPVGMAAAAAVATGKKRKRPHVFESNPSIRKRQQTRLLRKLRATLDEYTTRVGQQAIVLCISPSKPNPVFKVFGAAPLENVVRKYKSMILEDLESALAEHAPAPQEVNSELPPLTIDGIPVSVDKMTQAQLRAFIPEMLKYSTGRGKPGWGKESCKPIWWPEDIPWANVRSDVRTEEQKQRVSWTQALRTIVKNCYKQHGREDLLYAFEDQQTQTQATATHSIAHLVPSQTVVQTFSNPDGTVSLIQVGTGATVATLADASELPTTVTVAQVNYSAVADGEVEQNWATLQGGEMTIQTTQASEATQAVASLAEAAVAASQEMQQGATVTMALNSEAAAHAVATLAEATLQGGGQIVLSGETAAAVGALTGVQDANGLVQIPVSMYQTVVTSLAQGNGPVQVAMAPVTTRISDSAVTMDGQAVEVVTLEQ
Summary of the method: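 HepG2 cells transiently transfected with multiple cis-regulated reporter units, exposed 24 h. Reporter mRNAs measured by RT-PCR, fluorescent labelling, HpaI digestion and capillary electrophoresis; bidirectional fitting against DMSO.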

[13] = molecular target: Estrogen-related receptor gamma (Homo sapiens) (UniProt P62508); assay: ATG_ERRg_TRANS: Attagene TRANS-FACTORIAL HepG2 Assay for human Estrogen-Related Receptor gamma (ERRg) (AID 2282977); settings: HepG2 Attagene TRANS reporter, ERRg transactivation;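 note: hits increase reporter signal over DMSO so potencies reflect activators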
Summary of the method: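 HepG2 cells transiently transfected with multiplexed GAL4-UAS reporter units and chimeric NR-Gal4 constructs were exposed to test chemicals for 24 h. Reporter mRNA was measured by RT-PCR, 6-FAM primer extension, HpaI digestion and capillary electrophoresis; gain-of-signal versus DMSO.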

[14] = molecular target: Glucocorticoid receptor (Homo sapiens) (UniProt P04150); assay: ATG_GR_TRANS: Attagene TRANS-FACTORIAL HepG2 Assay for human Glucocorticoid Receptor (GR) (AID 2282978); settings: HepG2 Attagene TRANS GR reporter, mRNA transcription;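 note: activators score as hits since higher reporter transcript over DMSO is fitted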
Sequence of Glucocorticoid receptor (Homo sapiens) (P04150 whole entry, looked up, the tested form may be a part): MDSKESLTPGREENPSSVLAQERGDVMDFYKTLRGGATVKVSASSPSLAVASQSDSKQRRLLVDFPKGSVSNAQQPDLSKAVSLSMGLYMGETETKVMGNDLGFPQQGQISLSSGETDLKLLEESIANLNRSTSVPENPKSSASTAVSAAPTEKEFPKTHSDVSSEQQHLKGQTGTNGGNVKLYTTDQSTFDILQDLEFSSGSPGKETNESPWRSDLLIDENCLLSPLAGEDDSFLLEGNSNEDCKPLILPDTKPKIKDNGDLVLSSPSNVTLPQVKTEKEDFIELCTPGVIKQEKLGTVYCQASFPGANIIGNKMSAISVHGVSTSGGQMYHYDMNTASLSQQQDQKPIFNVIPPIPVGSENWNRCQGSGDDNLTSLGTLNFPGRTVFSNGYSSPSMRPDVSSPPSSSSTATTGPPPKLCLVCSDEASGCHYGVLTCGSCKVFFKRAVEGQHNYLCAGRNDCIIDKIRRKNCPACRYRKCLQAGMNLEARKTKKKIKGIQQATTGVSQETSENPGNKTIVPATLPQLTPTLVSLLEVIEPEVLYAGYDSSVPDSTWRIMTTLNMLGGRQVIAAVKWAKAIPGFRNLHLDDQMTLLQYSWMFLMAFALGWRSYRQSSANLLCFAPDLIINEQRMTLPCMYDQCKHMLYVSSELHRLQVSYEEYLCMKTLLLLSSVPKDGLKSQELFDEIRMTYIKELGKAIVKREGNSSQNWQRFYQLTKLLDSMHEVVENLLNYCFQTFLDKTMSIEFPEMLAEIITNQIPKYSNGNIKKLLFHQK
Summary of the method: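 HepG2 cells transiently transfected with GAL4-UAS reporter units and exogenous GR-Gal4 chimera, dosed 24 h. Reporter mRNA by RT-PCR, FAM labeling, HpaI digest and capillary electrophoresis; gain-of-signal fit versus DMSO.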

[15] = ATG_M_06_TRANS: Attagene TRANS-FACTORIAL HepG2 Assay for M06 Transcription Factor (Internal Marker) (AID 2282983); settings: HepG2 Attagene TRANS M06 internal marker reporter
Summary of the method: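 Measured by capillary electrophoresis of fluorescently labelled RT-PCR products, this endpoint reflects reporter mRNA in HepG2 cells harbouring exogenous NR-GAL4 reporter constructs after 24 h exposure, with DMSO as baseline.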

[16] = ATG_M_32_TRANS: Attagene TRANS-FACTORIAL HepG2 Assay for M32 Transcription Factor (Internal Marker) (AID 2282984); settings: HepG2 Attagene TRANS M32 internal marker reporter;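 note: transcript level of a background control reporter unit measured by RT-PCR and capillary electrophoresis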
Summary of the method: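 Capillary electrophoresis of 6-FAM-labelled reporter fragments gives the signal; data fitted for gain over DMSO negative control. Source: HepG2 cells bearing transient multiple reporter transcription units, 24 h exposure.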

[17] = molecular target: Nuclear receptor subfamily 4 group A member 2 (Homo sapiens) (UniProt P43354); assay: ATG_NURR1_TRANS: Attagene TRANS-FACTORIAL HepG2 Assay for human Nuclear Receptor Related Protein 1 (NURR1) (AID 2282985); settings: HepG2 Attagene TRANS reporter, mRNA readout
Sequence of Nuclear receptor subfamily 4 group A member 2 (Homo sapiens) (P43354 whole entry, looked up): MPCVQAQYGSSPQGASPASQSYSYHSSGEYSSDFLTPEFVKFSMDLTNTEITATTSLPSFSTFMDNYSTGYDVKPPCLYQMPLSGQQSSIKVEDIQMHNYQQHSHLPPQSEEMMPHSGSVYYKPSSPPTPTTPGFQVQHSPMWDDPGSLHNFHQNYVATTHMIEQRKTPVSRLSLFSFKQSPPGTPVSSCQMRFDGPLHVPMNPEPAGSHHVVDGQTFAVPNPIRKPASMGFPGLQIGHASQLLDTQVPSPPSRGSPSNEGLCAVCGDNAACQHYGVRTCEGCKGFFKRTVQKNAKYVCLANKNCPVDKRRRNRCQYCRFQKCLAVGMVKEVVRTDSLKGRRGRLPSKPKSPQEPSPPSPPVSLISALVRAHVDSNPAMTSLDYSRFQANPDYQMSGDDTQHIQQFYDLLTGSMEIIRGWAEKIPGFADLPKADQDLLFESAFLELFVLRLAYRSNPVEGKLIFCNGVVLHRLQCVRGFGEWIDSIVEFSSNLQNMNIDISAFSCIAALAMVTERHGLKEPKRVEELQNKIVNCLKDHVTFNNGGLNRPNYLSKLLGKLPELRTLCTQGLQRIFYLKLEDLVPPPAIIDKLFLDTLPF
Summary of the method: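 HepG2 / transient MRTU transfection / 24 h compound exposure / RT-PCR + CE fluorescence of reporter mRNA / gain-of-signal vs DMSO.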

[18] = molecular target: Oxysterols receptor LXR-beta (Homo sapiens) (UniProt P55055); assay: ATG_LXRb_TRANS: Attagene TRANS-FACTORIAL HepG2 Assay for human Liver X Receptor beta (LXRb) (AID 2282981); settings: HepG2 Attagene TRANS GAL4-LXRb reporter, mRNA
Sequence of Oxysterols receptor LXR-beta (Homo sapiens) (P55055 whole entry, looked up, the tested form may be a part): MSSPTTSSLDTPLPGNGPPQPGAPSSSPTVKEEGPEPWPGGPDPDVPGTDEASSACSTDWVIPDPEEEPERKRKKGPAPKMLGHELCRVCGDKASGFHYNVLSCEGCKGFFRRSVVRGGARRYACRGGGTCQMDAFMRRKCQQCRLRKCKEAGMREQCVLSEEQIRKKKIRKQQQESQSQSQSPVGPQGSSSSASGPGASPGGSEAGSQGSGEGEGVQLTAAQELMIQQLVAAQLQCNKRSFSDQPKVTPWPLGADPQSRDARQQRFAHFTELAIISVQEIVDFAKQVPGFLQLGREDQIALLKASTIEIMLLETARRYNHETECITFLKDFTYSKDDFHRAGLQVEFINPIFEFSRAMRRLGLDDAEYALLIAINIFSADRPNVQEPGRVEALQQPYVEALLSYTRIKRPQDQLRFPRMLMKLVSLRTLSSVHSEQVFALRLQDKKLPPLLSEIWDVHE
Summary of the method: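 Gain-of-signal mRNA reporter endpoint, DMSO as negative control. Transiently transfected HepG2 cells carrying the NR-Gal4 chimera and GAL4-UAS reporter units were treated 24 h; transcripts quantified by RT-PCR and capillary electrophoresis fluorescence.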

[19] = molecular target: Steroid hormone receptor ERR1 (Homo sapiens) (UniProt P11474); assay: ATG_ERRa_TRANS: Attagene TRANS-FACTORIAL HepG2 Assay for human Estrogen-Related Receptor alpha (ERRa) (AID 2282971); settings: HepG2 Attagene TRANS reporter, ERRa transactivation
Summary of the method: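 HepG2 cells were transiently transfected with multiple GAL4-UAS reporter units, then dosed with compound for 24 h. Total RNA was reverse-transcribed, reporter cDNA PCR-amplified and fluorescently labelled, and fragments resolved by capillary electrophoresis; induction was compared with DMSO.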

[20] = molecular target: Bile acid receptor (Homo sapiens) (UniProt Q96RI1); assay: ATG_FXR_TRANS: Attagene TRANS-FACTORIAL HepG2 Assay for Farnesoid X Receptor (FXR) (AID 2282979); settings: HepG2 Attagene TRANS FXR-GAL4 reporter transcription;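 note: hits raise reporter mRNA above DMSO so AC50 marks FXR activation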
Summary of the method: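 Chimeric FXR-GAL4 activity in transiently transfected human HepG2 liver cells is scored as induction of reporter mRNA after 24 h of dosing. Detection uses RT-PCR with fluorescent labelling and capillary electrophoresis, with DMSO serving as baseline.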

Measured: AC50

CN1C(=O)N(C)C(O)C1O (stereo not drawn)
not listed: [13] | [14] | [15] | [16] | [17] | [18] | [19] | [20]
inactive: all other assays above

CC(=O)C=CC1C(C)=CCC(C)C1(C)C (stereo not drawn)
not listed: [7] | [9] | [18] | [19] | [20]
inactive: all other assays above

C=CC(C)(CCC=C(C)C)OC(=O)CC(C)C (stereo not drawn)
not listed: [8] | [10] | [13] | [15] | [17] | [19] | [20]
inactive: all other assays above

CC(C)=CCC/C(C)=C\C#N
not listed: [13] | [14] | [19] | [20]
inactive: all other assays above

N#CCc1ccc(Cl)cc1Cl
not listed: [8] | [9] | [13] | [14] | [17] | [19] | [20]
inactive: all other assays above

Cc1ccc(C(C)c2ccc(C)c(C)c2)cc1C
inactive: [2] | [3] | [4] | [5] | [6] | [7] | [14] | [17]
active: [1] 123 µM | [11] 125 µM

CCCCC(CC)COC(=O)c1ccccc1O (stereo not drawn)
active: [5] 50 µM
not listed: [7] | [8] | [18] | [20]
inactive: all other assays above

NCCCN1CCN(CCCN)CC1
inactive: [1] | [2] | [3] | [4] | [5] | [6] | [7] | [16] | [11] | [12]

CC1OC1C1CCC2(C)OC2C1 (stereo not drawn)
not listed: [13] | [14] | [15] | [19] | [20]
inactive: all other assays above

CC(=O)OCc1ccco1
not listed: [7] | [9] | [14] | [17] | [18] | [20]
inactive: all other assays above

C=C(C)C(=O)OCCO
not listed: [10] | [13] | [17] | [18] | [19] | [20]
inactive: all other assays above

O=C(Oc1ccccc1)c1ccc2ccccc2c1O
active: [2] 49 µM | [3] 26.4 µM | [6] 38.6 µM
not listed: [7] | [8] | [9] | [12] | [13] | [20]
inactive: all other assays above

OCCNCc1ccccc1
not listed: [9] | [10] | [13] | [17] | [18] | [19] | [20]
inactive: all other assays above

CCN(CCO)c1cccc(C)c1
not listed: [9] | [10] | [12] | [14] | [15] | [18]
inactive: all other assays above

CCCCC(CC)COC(=O)c1ccccc1 (stereo not drawn)
inactive: [1] | [2] | [3] | [4] | [6] | [7] | [14] | [16] | [17] | [11]
active: [5] 34.6 µM

CC(C)CC(O)Cc1ccccc1 (stereo not drawn)
not listed: [13] | [17] | [18] | [19] | [20]
inactive: all other assays above

CCCCCCCCCCOS(=O)(=O)O
inactive: [1] | [2] | [3] | [4] | [5] | [6] | [7] | [20] | [11] | [12]

CC(C)=CCCC(C)C=O (stereo not drawn)
active: [3] 32 µM
not listed: [8] | [13] | [14] | [15] | [17] | [18] | [19]
inactive: all other assays above

CCC(C)(C)C1CCCCC1OC(C)=O (stereo not drawn)
not listed: [7] | [9] | [10] | [13] | [14] | [17] | [18] | [20]
inactive: all other assays above

O=c1cc(-c2ccccc2)oc2ccccc12
active: [3] 30.5 µM | [5] 4.97 µM | [6] 82.8 µM
not listed: [8] | [9] | [10] | [13] | [16] | [19] | [20]
inactive: all other assays above
